An excerpt weighted towards active compounds, which were near 5.4% of everything screened.
Vaccinia Venus: vaccinia inhibition (Venus reporter); Vaccinia virus Venus reporter expression, fluorescence; Potency, µM (top dose mostly 36.5 µM), without a hit: at the highest dose activity change, negative = inhibition, hits mostly inhibitors; 330,000 compounds, 0.46% hits; AID 720580; calls by dose curve; tested in A549 cells; also: nearly all actives have a fitted effect of over 30% in size
FMDV antiviral: antivirals against foot and mouth disease virus; AID 1159524; Potency, µM (series often up to 57.9 µM), for inactives: at the top dose activity change, negative = inhibition, most hits filed as inhibitors; 410,000 compounds, 1.2% hits; FMDV antiviral cell-based qHTS; calls by dose curve; tested in HEK293T cells; also: read-out not given here; nearly all actives have a fitted effect of over 45% in size
VACV mCherry inh: inhibitors of vaccinia virus infection (mCherry reporter signal); Vaccinia virus mCherry reporter infection, fluorescence; Potency, µM (doses to about 36.5 µM), for inactives: at the highest dose activity change, negative = inhibition, hits mostly inhibitors; 310,000 compounds, 0.63% hits; calls by dose curve; tested in A549 cells; also: nearly all actives have a fitted effect of over 35% in size
LASV entry inh: Lassa virus entry inhibition | 300,000 compounds, 1.2% hits | AID 540256 | Lassa virus pseudotype entry inhibition, cell reporter | Potency, µM (highest dose often 37.9 µM), for the others: at the highest dose activity change, negative = inhibition, usual class: inhibitors; calls by dose curve; tested in HEK293 cells; also: nearly all actives have a fitted effect of over 50% in size
MARV entry inh: Marburg virus entry inhibition; 300,000 compounds, 1.8% hits; Marburg virus pseudotyped entry inhibition, cell reporter; Potency, µM (titrated, usually from 37.8 µM), for inactives: at the highest dose activity change, negative = inhibition, hits mostly inhibitors; AID 540276; calls by dose curve; tested in HEK293 cells
Sm TGR block: S. mansoni TGR enzyme inhibition; Q962Y6; purified TGR, DTNB reduction, TNB absorbance 405 nm; Potency, µM (top dose mostly 114 µM), for the others: at the highest dose activity change, negative = inhibition, hits mostly inhibitors; 360,000 compounds, 3% hits; AID 485364; active = well fitted inhibition curve with a large enough effect; inconclusive = small, poorly fitted or top-dose-only effect; inactive = no such curve, though single readings can be large or run the other way; also: nearly all actives have a fitted effect of over 60% in size
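Kinetic colorimetric format: TGR-catalysed, NADPH-driven DTNB reduction monitored via TNB absorbance. Enzyme dispensed at 20 nM; compound exposure 15 min at room temperature before reaction start.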
Numbers without * were called inactive; i = inactive; ? = inconclusive; . = no result given; [ ] = another dose, or the depositor's remark. % is scaled to controls: 0 for no effect and ±100 for the full control effect; potency is read from the fitted curve at half-maximal effect.

SMILES | Vaccinia Venus | FMDV antiviral | VACV mCherry inh | LASV entry inh | MARV entry inh | Sm TGR block
COc1cc(/C=N/NC(=O)c2cccc([N+](=O)[O-])c2)cc(OC)c1O | -2.2% | 6.1% | -8.6% | . | . | -12.0%
COc1cccc(CNC(=O)C2CCCN(S(=O)(=O)c3ccc4c(ccn4C)c3)C2)c1OC (configuration not stated) | -3.5% | ? | -13.7% | -25.6%[46.1 µM] | . | -0.2%
O=C(O)c1ccc2cccnc2n1 | 11.9% | -8.9% | i | -1.0% | ? | 31.6µM*
OC(C#CCCN1CCCCC1)(c1ccccc1)c1ccccc1 | -10.5% | -4.4% | i | -2.1% | -18.7%[14.2 µM] | -17.6%
CCSc1nnc(NC(=O)C2Cc3ccccc3CN2C(=O)c2ccco2)s1 (configuration not stated) | -5.8% | 16.0% | -14.6% | -3.8% | 3.0%[46.1 µM] | 31.6µM*
COc1ccccc1NC(=O)c1c(-c2ccc(C)cc2)nnc2ccccc12 | -7.7% | 25.0% | -10.2% | 25.7%[46.1 µM] | . | -9.4%
COc1ncc2nc(-c3cc(F)cc(F)c3)c(=O)n(Cc3cccs3)c2n1 | . | -9.2% | . | . | . | .
COc1cc(/C=C/c2ccc3cccc(O)c3n2)cc(Br)c1OC | -3.3% | -27.0% | ? | -14.0% | ? | -9.4%
N#CC(=C=[N-])C1=C(C#N)C(c2ccccc2F)C([n+]2ccccc2)C(O)(C2CC2)N1 (configuration not stated) | . | -0.1% | . | 9.2% | 5.5% | -25.8%
C=CCN(C(=O)CCS(=O)(=O)c1cccc2nsnc12)c1ccccc1 | -15.4% | 57.1% | -2.7% | -0.8% | -0.1%[46.1 µM] | 25.1µM*
CCc1ccc(OCC(=O)N(Cc2ccco2)Cc2ccccc2Cl)cc1 | -6.6% | -23.8% | -14.4% | 1.5%[46.1 µM] | -29.8%[46.1 µM] | 3.7%
Cc1ccc(NC(=O)CN2C(=O)C(c3ccc(C)cc3)=NC23CCCCCC3)cc1 | -20.5% | -13.1% | -19.8% | ? | ? | -1.9%
Cc1ccc(Nc2nc(NCc3ccco3)c3ccccc3n2)cc1 | 11.2µM* | -42.5% | ? | 2.82µM* | ? | ?
COc1cccc(-c2cncnc2NCCc2c[nH]c3ccc(OC)cc23)c1 | . | -10.8% | . | . | . | .
CC1CCc2nc(NC(=O)c3ccc(S(=O)(=O)N4CCCc5ccccc54)cc3)sc2C1 (configuration not stated) | -17.6% | ? | -9.9% | -19.0% | ? | -0.2%
Cc1ccc(-n2ncc3c(N4CCN(Cc5ccccc5)CC4)ncnc32)cc1Cl | -11.0% | 12.6µM* | -3.2% | 4.9%[46.1 µM] | . | -25.6%
O=C(CCCCn1c(=O)c2ccccc2n(Cc2cccc(F)c2)c1=O)NCc1ccc2c(c1)OCO2 | -15.5% | -0.6% | -19.6% | 18.9%[46.1 µM] | ? | -0.6%
CC(CCN1CCCCc2nc(C)c(C)cc21)=NOC[C@@H](O)[C@H]1O[C@@H]2OC(C)(C)O[C@H]2[C@@H]1O | . | . | . | ? | 18.5%[14.2 µM] | .
CCCCOC(=O)Nc1ccc(S(=O)(=O)Nc2nc(C)cc(C)n2)cc1 | -10.7% | 50.1% | i | -22.3%[14.3 µM] | -6.4% | 1.9%
CCN(CC)CCn1c2ccccc2c2cnc(N)c(C#N)c21 | ? | -19.0% | ? | ? | 11.2µM* | -9.7%
O=C1CSC(=S)N1/N=C/c1cccnc1 | -3.9%[7.34 µM] | -0.7% | -1.7%[7.34 µM] | 1.4% | 17.3%[46.1 µM] | 6.31µM*
COc1ccc(Cl)c2sc(NC(=O)c3ccc(S(=O)(=O)N4CCOCC4)cc3)nc12 | 9.2% | -24.6% | 13.2% | 8.3%[46.1 µM] | . | 3.7%
CC1=C(c2ccc(C)cc2)S(=O)(=O)N(Cc2ccc(C(=O)NCc3cccc(C)c3)cc2)C1=O | -12.8% | ? | -4.9% | ? | . | -2.5%
COc1ccc(-c2nn(-c3ccccc3)cc2C(=O)N2c3ccc(C)cc3C3CN(C)CCC32)cc1 (configuration not stated) | -5.8% | -2.8% | i | 11.2µM* | ? | -12.6%
CC(C)Cn1cc(NC(=O)NCc2cccc(Cl)c2)c2ccccc2c1=O | 7.4% | -17.7% | 2.8% | 11.4%[46.1 µM] | . | 0.4%
SMILES | Vaccinia Venus | FMDV antiviral | VACV mCherry inh | LASV entry inh | MARV entry inh | Sm TGR block
CC(C)n1c(SCC(=O)N2c3ccccc3Sc3ccccc32)nc2c1c(=O)n(C)c(=O)n2C | -17.0% | . | i | ? | 9.2µM* | 0.0%
Cc1c(S(=O)(=O)c2ccccn2)c(N)n(Cc2cccc(Cl)c2)c1C | . | 18.6% | . | . | . | 2µM*
c1ccc(CN2CCN(c3ncnc4c3cnn4-c3ccccc3)CC2)cc1 | 3.2% | ? | -14.0% | ? | . | 7.0%
COCCCNC(=O)C[C@H]1C[C@H](C(=O)N2CCOCC2)[C@@]2(CCC3CCCC3)c3[nH]c4cc(-c5ccco5)ccc4c3CCN2C1=O | ? | -1.5% | -11.4% | . | . | .
COc1ccccc1/C=C/C(=O)c1c2c(c(C)[nH]c1=O)CCCC2 | 11.2µM* | ? | ? | -45.6%[14.3 µM] | 20.6µM* | 44.7µM*
CC(C)CC(C)N (configuration not stated) | -14.8% | -24.5% | -13.7% | . | . | -32.4%
O=C(c1ccc(CS(=O)(=O)c2ccc(Br)cc2)o1)N1CCN(c2ccc(F)cc2)CC1 | -8.6% | ? | -8.0% | -9.0%[46.1 µM] | ? | 0.1%
Cc1ccc2c(C(=O)CN3CC(C)CC(C)C3)c(C)[nH]c2c1 (configuration not stated) | . | . | . | . | . | 14.1µM*
O=C(Cn1c(=O)oc2cc(S(=O)(=O)NCc3ccccc3)ccc21)Nc1cccc(F)c1 | -6.3% | 41.0% | i | . | -2.6%[46.1 µM] | -0.8%
O=C1CC(SC2=NCCS2)C(=O)N1c1ccc(Br)cc1 (configuration not stated) | -4.9% | 1.9% | -6.6% | ? | -3.8% | 56.2µM*
CN1/C(=C\C(=O)CSc2nnc(N)s2)C(C)(C)c2ccccc21 | -11.9% | ? | -10.0% | ? | ? | -2.4%
CCCCc1c(-c2ccc(F)cc2)ncn1CCc1ccccc1OC | ? | 25.1µM* | -25.4% | . | . | .
COc1ccccc1C(=O)NCCn1cc(SCC(=O)Nc2ccccc2F)c2ccccc21 | -9.1% | 0.0% | -9.6% | ? | ? | 9.6%
CC(C)N1CCC(=NNc2ccc(S(=O)(=O)N3CCOCC3)cc2[N+](=O)[O-])CC1 | -9.7% | -6.5% | -8.8% | -3.9% | 8.6% | 35.5µM*
Cc1ccc(C)c(Sc2ccc(NC(=O)CCl)cc2)c1 | . | 20µM* | . | ? | ? | ?
COc1ccc(-n2ncc3c(N4CCN(c5cccc(C)c5)C(C)C4)ncnc32)cc1 (configuration not stated) | ? | 20µM* | ? | ? | . | 0.0%
Cc1ccc(/C=C2\SC(=S)N(CCCC(=O)Nc3ccccn3)C2=O)cc1 | -5.8% | ? | i | 2.24µM* | ? | 0.9%
c1ccc(-c2nc(NCc3ccco3)c3ccccc3n2)nc1 | 11.2µM* | ? | ? | ? | ? | -23.4%
CCc1nnc(N/N=C\c2ccc(OC(C)=O)c(OC)c2)n1N | . | 0.3% | . | . | . | 2.6%
COc1cccc(/C=N/NC(=O)c2ccc([N+](=O)[O-])cc2Cl)c1O | ? | 0.4% | 11.2µM* | 14.6µM* | ? | -1.3%

Screening data: PubChem, National Center for Advancing Translational Sciences (NCATS)
